Screens: PubChem BioAssay, several laboratories
In the library only some 5.4% were active in any assay of this set; here they are far more common.
NR0B1 inh: inhibitors of human orphan nuclear receptor DAX1 (NR0B1); P51843; HEK293 Gal4-DAX1 luciferase reporter, luminescence; inhibition, % at 6.75 µM; 0.99% of 340,000 active;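 active means inhibition above the mean over all tested compounds plus 3 SD, cut at about 4.2% in these data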;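 further: 0% = DAX1-transfected cells with DMSO and 100% = empty-vector control cells with DMSO; inhibition shows as a rise in luminescence from relieved DAX1 repression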
Target sequence (P51843 207-470 limits assumed): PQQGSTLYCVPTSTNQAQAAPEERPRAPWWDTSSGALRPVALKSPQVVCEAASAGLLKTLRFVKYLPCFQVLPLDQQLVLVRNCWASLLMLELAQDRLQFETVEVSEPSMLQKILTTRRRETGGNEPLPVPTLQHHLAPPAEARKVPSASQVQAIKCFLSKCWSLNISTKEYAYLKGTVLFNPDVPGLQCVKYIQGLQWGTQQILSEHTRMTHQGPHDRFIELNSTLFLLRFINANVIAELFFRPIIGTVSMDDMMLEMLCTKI
AHR activator: activators of human aryl hydrocarbon receptor | P35869 | AHR-responsive luciferase reporter cells, luminescence | activation, % at 5 µM | 2.5% of 320,000 active; in the data active means activation above about 47%;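 further: 0% = vehicle wells and 100% = reference agonist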
HSF-1 act: increases HSF-1 driven luciferase reporter signal; NIH3T3-HGL HSF-1 luciferase reporter, MG132, 8 h; 100% = twice DMSO control signal; activation, % at 9 µM; 1.7% of 300,000 active; AID 504408;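 active means mean replicate activation of at least 50% with a set share of replicates each reaching 50%; inconclusive means only one of those two conditions met; inactive means mean below 50% and too few replicates reaching it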;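 further: 0% = median of the neutral control wells and 100% = twice that signal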
HSF1 inhib: HSF1 inhibition. AID 2098. 0.77% of 300,000 active. NIH3T3-HGL HSE-luciferase, MG132-induced, luminescence 8 h; hits give low values. activity change, negative = inhibition, % at 7.5 µM (by protocol);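 active means more than half of replicate wells show activity change below -50%, luminescence cut by over half; inconclusive means some wells, but at most half, below -50%; inactive means no replicate well below -50%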;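 further: luciferase reports HSF-1 transcriptional activity via heat shock element; 0% = median of DMSO wells and -100% = zero luminescence signal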
GAA850 FXN act: activators of GAA850 frataxin (FXN) promoter; HEK293 lucGAA850 FXN promoter luciferase reporter, 24 h; percent of 10 µM SAHA response; activation, % at 6 µM; 0.56% of 360,000 active; AID 540364;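 active means activation above the average of all compounds screened plus 3 SD, cutoff fixed separately per campaign, cut at about 7.5% in these data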;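 further: 0% = DMSO wells and 100% = 10 µM SAHA wells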
* marks the source's active call; other numbers are inactive results; ? = inconclusive; . = not tested or not shown.

SMILES	NR0B1 inh	AHR activator	HSF-1 act	HSF1 inhib	GAA850 FXN act
CC1=CC(=NOC(=O)/C=C/c2ccccc2)C=C(C)C1=O	-1	3	2	7	5
Cn1cccc1C(=O)C(=O)Nc1ccc(F)c(F)c1	4	-6	63*	23	4
CC1(C(=O)NCc2cccc(C(F)(F)F)c2)CCN1C1Cc2ccccc2C1 (stereo not given)	.	.	.	.	1
Fc1ccc(NC(=S)Nc2nccs2)cc1	0	6	64*	23	7
Cc1cc(OCC(=O)N2CCN(c3ccccn3)CC2)c(C)cc1Br	-1	54*	16	4	2
O=C(/C=C/c1cn(-c2ccccc2)nc1-c1cccnc1)c1ccco1	-2	9	119*	97	0
CCOC(=O)c1cccnc1SCC(=O)Nc1ccc(C)cc1	1	2	10	4	1
CCOc1ccccc1NC(=O)c1ccccc1-c1nc(-c2ccccc2OC)no1	-1	64*	.	.	-6
c1ccc(OCCCCn2cnc3ccccc32)cc1	-3	-6	10	8	-1
COc1ccc(NC(=O)CCN2CCOCC2)c(OC)c1	0	-2	-3	-1	3
C[C@@H]1CN([C@@H](C)CO)C(=O)c2cc(Br)cnc2O[C@@H]1CN(C)Cc1ccc(Oc2ccccc2)cc1	0	.	.	.	-5
Nc1nnc(SCc2ccc(Cl)cc2)s1	-1	1	27	11	0
Cc1cccc(C)c1N1CCN(CCn2c(=S)[nH]c3ccccc3c2=O)CC1	4.2*	.	-13	6	0
CC(=O)Nc1ccc(NC(=O)CCCc2c[nH]c3ccccc23)cc1	5.0*	12	-3	0	1
S=C(N/N=C/c1ccc2c(c1)OCO2)NC1CC2CCC1C2 (stereo not given)	.	68*	39	22	5
O=c1oc(Nc2cccc(Cl)c2)nc2ccccc12	2	7	67*	25	4
O=C(Nc1ccc(S(=O)(=O)N2CCOCC2)cc1)c1ccc([N+](=O)[O-])o1	-1	-4	123*	105	5
CCn1c(=O)c(C(=O)Nc2ncccc2O)c(O)c2ccccc21	-1	10	0	-5	1
COc1ccc(NS(=O)(=O)c2ccc(N3C(=O)CCC3=O)cc2)cc1	4.7*	0	-19	-8	-2
c1ccc2c(Nc3nc(-c4ccncc4)nc4ccccc34)cccc2c1	.	51*	-90	-87*	0
C=C(C)C(=O)Nc1nnc(-c2cccs2)s1	0	47	12	26	2
C=CCOn1c(=O)c(-c2ccccc2)[n+]([O-])c2ccccc21	0	1	11	6	0
Cc1ccc(NC(=O)c2cc(C)n(-c3cccc(C)c3)c2C)cc1	-3	-8	-75	-70*	-6
[O-][n+]1onc2c1CCC(=N/O)/C2=N\Nc1ccccc1	.	40	7	-5	.
CC(C)(C)CC(=O)Nc1cc2c3c(c1)CCN3C(=O)CC2	1	9	9	2	1
SMILES	NR0B1 inh	AHR activator	HSF-1 act	HSF1 inhib	GAA850 FXN act
O=C(N/N=C/c1ccc2c(c1)OCO2)c1cc(-c2ccccc2)nc2ccccc12	-1	51*	2	-3	1
COc1ccc2c(c1OC)C(=O)N(c1ccc(OCc3ccccc3)cc1)C2=O	2	-2	5	1	2
CCOC(=O)C1(Cc2ccccc2C)CCCN(C(=O)c2ccc(C(C)=O)s2)C1 (stereo not given)	-1	.	.	.	-1
COc1ccc(-c2csc3nc(-c4ccccc4OC)oc(=O)c23)cc1	1	-7	91*	61	-1
COc1ccc(-c2nc(N)n(C(=O)c3ccccc3Cl)n2)cc1	1	6	-2	-1	4
Cc1cc(NC(=O)Cn2ccc([N+](=O)[O-])n2)no1	0	1	-62	-52*	0
COc1ccc(-c2nnc(SC(C)C(=O)NNC(=O)c3ccc(C)cc3)o2)cc1 (stereo not given)	0	20	-2	-4	3
Cc1ccc(CONC(=O)c2cccc([N+](=O)[O-])c2)cc1	4.7*	1	.	.	1
N/C(=N\OC(=O)COc1ccc(Cl)cc1)c1cccnc1	2	4	31	19	6
O=C(c1cc(Br)c[nH]1)N1CCSCC1	1	3	-86	-84*	1
NC(=O)C1CCCN(CC(=O)Nc2ccccc2C(=O)NC2CC2)C1 (stereo not given)	0	-1	.	.	0
CN(C)C(=O)N1CCCC(C(=O)NCc2ccc(F)cc2Cl)C1 (stereo not given)	0	2	.	.	0
Cc1ccc(NCc2nnc(SCC(=O)Nc3cc(C)on3)n2C)cc1	0	5	-11	-4	0
O=C(CCC1CCCN(C(=O)c2ccc3c(c2)OCO3)C1)NCc1ccc(F)c(F)c1 (stereo not given)	0	5	32	18	1
O=[N+]([O-])c1ccc(Cl)c(NC(=S)N2CCCC2)c1	1	-4	6	-6	0
CCOc1ccc2nc(NC(=O)CSc3cn[nH]n3)sc2c1	1	10	55*	17	6
COc1ccc(Cl)cc1C(=O)O/N=C(\N)c1ccc(Cl)cc1	3	17	-21	-15	-2
O=C(OCC1OC(n2ccc(=O)[nH]c2=O)C2OC12)c1ccccc1 (stereo not given)	0	.	.	.	0
CC(C)NC(=S)Nc1ccc2[nH]c(=O)[nH]c2c1	4.5*	0	8	-3	1
Cc1ccc2cc(CN(CC3CCCO3)C(=S)Nc3ccccc3)c(=O)[nH]c2c1C (stereo not given)	-3	51*	3	5	-6
O=C(COc1ccc(Br)cc1Cl)NNC(=O)c1ccccc1	0	3	.	.	1
COc1cc(NC(=O)c2ccno2)cc(C(=O)Nc2cccc(C(F)(F)F)c2)c1	-1	64*	-8	-1	4
CN1C(=O)C2(Oc3ccccc3C3CC(c4ccccc4)=NN32)c2ccccc21 (stereo not given)	2	54*	76*	47	2
Cc1ccccc1CN(C)CC(=O)Nc1c(C)cccc1C(C)C	1	-2	-1	2	-1
CC(C)(C)c1ccc(C(=O)N2CCN(c3ccc(N4CCOCC4)nn3)CC2)cc1	4	1	2	-7	3
SMILES	NR0B1 inh	AHR activator	HSF-1 act	HSF1 inhib	GAA850 FXN act
N=c1c(C(=O)NC2CCCCC2)cc2c(=O)n3ccccc3nc2n1Cc1ccco1	2	7	0	5	-3
COc1ccc(CN(Cc2cccnc2)C(=S)NCCc2ccccc2)cc1OC	0	5	9	-8	-2
COc1ccc(S(=O)(=O)NCC(c2ccc(C)cc2)N2CCN(C)CC2)cc1 (stereo not given)	-1	-1	-1	4	2
Cc1nn(C)cc1C(=O)Nc1ccc2c(c1)OCCO2	1	47*	-4	-7	-4
Cc1cc(-c2csc(NC(=O)c3ccc(=O)[nH]c3)n2)c(C)n1Cc1ccco1	2	-1	-8	0	0
O=C(NC1CCCCC1)C1CCN(c2nccs2)CC1	0	1	-69	-58*	-1
